In PubChem BioAssay (Tox21):
Inconclusive results are not listed. Calls of active or inactive are those of the source. Unless noted, the call rests on the fitted dose curve; in most records, active means well fitted curve in the direction sought with a large enough effect in the repeat runs; inconclusive means weak or mixed curves; inactive means no such curve, though single readings can be large; an effect the other way counts as inactive or inconclusive.

Experiments:
[1] = qHTS assay to identify small molecule antagonists of the glucocorticoid receptor (GR) signaling pathway - cell viability counter screen (AID 720693); further: nearly all actives have a fitted effect of over 55% in size
[2] = qHTS assay for identifying genotoxic compounds that show differential cytotoxicity against isogenic chicken DT40 cell lines with known DNA damage response pathways - Rev3 mutant cell line (AID 743014); further: nearly all actives have a fitted effect of over 55% in size; further: potency means the concentration at half of the fitted maximal effect
[3] = qHTS assay for identifying genotoxic compounds that show differential cytotoxicity against isogenic chicken DT40 cell lines with known DNA damage response pathways - Rad54/Ku70 mutant cell line (AID 743015); further: nearly all actives have a fitted effect of over 60% in size; further: potency means the concentration at half of the fitted maximal effect
[4] = qHTS assay to identify small molecule antagonists of the androgen receptor (AR) signaling pathway using the MDA cell line - cell viability counter screen (AID 743041; further: nearly all actives have a fitted effect of over 45% in size)
In short: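 Cytotoxicity counter screen: MDA-kb2 AR-luc cells, compound + R1881, 16 h, 37C, 0% CO2; CellTiter-Fluor added at 15.5 h, fluorescence read after 30 min.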

[5] = qHTS assay to identify small molecule antagonists of the thyroid receptor (TR) signaling pathway - cell viability counter screen (AID 743064); further: nearly all actives have a fitted effect of over 50% in size; further: potency means the concentration at half of the fitted maximal effect
In short: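 CellTiter-Fluor readout, 30 min at 37 °C/5% CO2, following 23.5 h incubation of GH3.TRE-Luc cells with test compound and 1 nM T3 (final).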

[6] = qHTS assay to identify small molecule antagonists of the thyroid receptor (TR) signaling pathway (AID 743065); further: nearly all actives have a fitted effect of over 55% in size; further: potency means the concentration at half of the fitted maximal effect
In short: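 GH3.TRE-Luc rat pituitary cells (two TREs driving luciferase) were dosed with compound, then stimulated with 1 nM T3 (final) for 23.5 h at 37 C. ONE-Glo luminescence was the read-out, with CellTiter-Fluor fluorescence as the cytotoxicity counter-screen.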

[7] = tested on: thyroid hormone receptor (rat, GH3 cells); test: qHTS assay to identify small molecule agonists of the thyroid receptor (TR) signaling pathway (AID 743066; calls by dose curve)
[8] = qHTS assay to identify small molecule antagonists of the estrogen receptor alpha (ER-alpha) signaling pathway using the BG1 cell line - cell viability counter screen (AID 743081);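 further: compound given together with 17beta-estradiol as the ER stimulus; series mostly up to about 70 µM; nearly all actives have a fitted effect of over 45% in size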
Aromatase (Homo sapiens) = Aromatase (Homo sapiens) (UniProt P11511); test: qHTS assay to identify aromatase inhibitors (AID 743083); further: series mostly up to about 70 µM; nearly all actives have a fitted effect of over 55% in size
[9] = qHTS assay for identifying genotoxic compounds that show differential cytotoxicity against isogenic chicken DT40 cell lines with known DNA damage response pathways - wild type cell line (AID 743012); further: nearly all actives have a fitted effect of over 60% in size; further: potency means the concentration at half of the fitted maximal effect
In short: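 Luminescent ATP viability signal (CellTiter-Glo, 30 min RT) recorded after wild type DT40 cells were incubated with compounds for 40 h at 37 C/5% CO2.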

[10] = molecular target: Estrogen receptor (Homo sapiens) (UniProt P03372); test: qHTS assay to identify small molecule antagonists of the estrogen receptor alpha (ER-alpha) signaling pathway (AID 743069; active means well fitted curve in the direction sought with a large enough effect in the signal ratio in the repeat runs, not every such curve was filed as active; the % refers to the signal ratio)
In short: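 Beta-lactamase FRET fluorescence is read after 2 hr at room temperature with LiveBLAzer B/G substrate. Before that, ER-alpha-bla HEK293 cells sit 4 hr after plating, then receive compound plus 17beta-estradiol and incubate 18 hr at 37C.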

[11] = molecular target: Estrogen receptor (Homo sapiens) (UniProt P03372); test: qHTS assay to identify small molecule agonists of the estrogen receptor alpha (ER-alpha) signaling pathway (AID 743075; calls by dose curve;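 further: HEK293 GripTite cells with ER-alpha and UAS-driven beta-lactamase reporter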)
[12] = molecular target: Estrogen receptor (Homo sapiens) (UniProt P03372); test: qHTS assay to identify small molecule agonists of the estrogen receptor alpha (ER-alpha) signaling pathway using the BG1 cell line (AID 743079); further: nearly all actives have a fitted effect of over 20% in size; further: potency means the concentration at half of the fitted maximal effect
[13] = qHTS assay to identify small molecule antagonists of the estrogen receptor alpha (ER-alpha) signaling pathway - cell viability counter screen (AID 743074; calls by dose curve;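 further: HEK293 cells carrying ER-alpha-UAS-bla reporter stimulated with 17beta-estradiol; nearly all actives have a fitted effect of over 45% in size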)
[14] = qHTS assay to identify small molecule antagonists of the androgen receptor (AR) signaling pathway - cell viability counter screen (AID 743033; further: nearly all actives have a fitted effect of over 45% in size)
[15] = molecular target: Androgen receptor (Homo sapiens) (UniProt P10275); test: qHTS assay to identify small molecule antagonists of the androgen receptor (AR) signaling pathway (AID 743035; active means well fitted inhibition curve with a large enough effect in the signal ratio in the repeat runs, not every such curve was filed as active; the % refers to the signal ratio)
In short: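 Quantitative HTS of the Tox21 10K library used HEK293 AR-UAS-bla cells stimulated with R1881 alongside compound for 16 h at 37C, followed by beta-lactamase FRET detection (LiveBLAzer B/G, 2 h, RT).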

[16] = molecular target: Androgen receptor (Homo sapiens) (UniProt P10275); test: qHTS assay to identify small molecule agonists of the androgen receptor (AR) signaling pathway (AID 743036; active means well fitted activation curve with a large enough effect in the signal ratio in the repeat runs, with a control signal flat, not every such curve was filed as active; the % refers to the signal ratio)
In short: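 Following a 4 h settling period, AR-UAS-bla HEK293 cells were dosed with compounds for 16 h at 37C. A 2 h room-temperature incubation with LiveBLAzer B/G FRET substrate preceded the fluorescence measurement.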

[17] = molecular target: Androgen receptor (Homo sapiens) (UniProt P10275); test: qHTS assay to identify small molecule agonists of the androgen receptor (AR) signaling pathway using the MDA cell line (AID 743040; further: nearly all actives have a fitted effect of over 20% in size)
In short: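 Luciferase read-out, ONE-Glo, 30 min RT. Cells: MDA-kb2 AR-luc, MMTV promoter with AR and GR response elements. Compound exposure 16 h, 37C, 0% CO2, after 5 h pre-incubation. qHTS agonist mode.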

[18] = molecular target: Androgen receptor (Homo sapiens) (UniProt P10275); test: qHTS assay to identify small molecule antagonists of the androgen receptor (AR) signaling pathway using the MDA cell line (AID 743042; further: nearly all actives have a fitted effect of over 55% in size)
In short: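 MDA-kb2 breast carcinoma cells carrying MMTV-luciferase (AR/GR responsive) were co-treated with compounds and the agonist R1881 for 16 h at 37C. Inhibition read as ONE-Glo luminescence; CellTiter-Fluor fluorescence measured in parallel for cytotoxicity.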

[19] = qHTS assay to identify small molecule antagonists of the estrogen receptor alpha (ER-alpha) signaling pathway using the BG1 cell line (AID 743080; calls by dose curve;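 further: BG1 cells stimulated with 17beta-estradiol alongside compound; series mostly up to about 70 µM; nearly all actives have a fitted effect of over 25% in size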)
In short: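 Endogenous full-length ER-alpha in BG1-Luc-4E2 cells drives a stably integrated 4×ERE luciferase gene; compounds were tested against 17beta-estradiol over 21.5 h, with luminescence and multiplexed viability fluorescence recorded.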

Measured: Potency

Aromatase (Homo sapiens), sequence (P11511 whole entry, looked up): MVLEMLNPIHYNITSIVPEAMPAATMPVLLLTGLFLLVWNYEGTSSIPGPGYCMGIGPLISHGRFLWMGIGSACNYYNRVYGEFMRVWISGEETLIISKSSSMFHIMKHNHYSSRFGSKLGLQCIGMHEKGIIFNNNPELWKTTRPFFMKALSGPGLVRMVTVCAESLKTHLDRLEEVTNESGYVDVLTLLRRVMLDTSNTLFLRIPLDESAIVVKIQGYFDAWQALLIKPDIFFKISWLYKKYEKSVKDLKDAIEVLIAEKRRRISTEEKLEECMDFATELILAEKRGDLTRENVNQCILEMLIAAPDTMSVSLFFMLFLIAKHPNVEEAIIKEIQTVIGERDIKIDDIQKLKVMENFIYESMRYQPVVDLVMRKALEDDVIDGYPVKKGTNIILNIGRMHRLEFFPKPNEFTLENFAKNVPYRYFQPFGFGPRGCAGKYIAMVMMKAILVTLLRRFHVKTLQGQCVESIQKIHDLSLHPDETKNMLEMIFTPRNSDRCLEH
Androgen receptor (Homo sapiens), sequence (P10275 whole entry, looked up): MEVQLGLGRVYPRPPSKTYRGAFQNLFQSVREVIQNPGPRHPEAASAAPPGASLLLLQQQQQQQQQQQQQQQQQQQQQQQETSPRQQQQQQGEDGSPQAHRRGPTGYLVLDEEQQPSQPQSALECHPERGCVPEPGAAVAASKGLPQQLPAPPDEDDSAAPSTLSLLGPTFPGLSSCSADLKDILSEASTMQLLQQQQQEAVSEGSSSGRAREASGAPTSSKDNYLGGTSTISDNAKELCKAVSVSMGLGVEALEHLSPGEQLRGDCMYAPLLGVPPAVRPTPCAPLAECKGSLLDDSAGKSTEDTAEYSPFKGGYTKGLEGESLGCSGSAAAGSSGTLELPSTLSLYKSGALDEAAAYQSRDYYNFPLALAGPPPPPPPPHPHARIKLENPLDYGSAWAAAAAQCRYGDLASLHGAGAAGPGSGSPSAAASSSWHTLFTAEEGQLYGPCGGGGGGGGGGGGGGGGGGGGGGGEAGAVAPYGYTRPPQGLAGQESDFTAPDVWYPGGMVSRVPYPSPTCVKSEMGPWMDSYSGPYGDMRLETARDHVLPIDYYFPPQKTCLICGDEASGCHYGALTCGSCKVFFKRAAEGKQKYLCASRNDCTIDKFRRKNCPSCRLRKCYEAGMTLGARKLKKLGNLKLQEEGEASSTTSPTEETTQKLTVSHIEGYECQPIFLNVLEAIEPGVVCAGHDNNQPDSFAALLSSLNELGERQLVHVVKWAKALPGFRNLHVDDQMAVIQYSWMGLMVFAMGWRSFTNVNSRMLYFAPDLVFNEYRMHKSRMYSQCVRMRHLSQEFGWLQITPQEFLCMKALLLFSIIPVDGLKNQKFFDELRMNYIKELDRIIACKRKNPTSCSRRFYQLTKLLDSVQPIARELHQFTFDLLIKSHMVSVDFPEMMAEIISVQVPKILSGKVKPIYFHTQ
Estrogen receptor (Homo sapiens), sequence (P03372 whole entry, looked up): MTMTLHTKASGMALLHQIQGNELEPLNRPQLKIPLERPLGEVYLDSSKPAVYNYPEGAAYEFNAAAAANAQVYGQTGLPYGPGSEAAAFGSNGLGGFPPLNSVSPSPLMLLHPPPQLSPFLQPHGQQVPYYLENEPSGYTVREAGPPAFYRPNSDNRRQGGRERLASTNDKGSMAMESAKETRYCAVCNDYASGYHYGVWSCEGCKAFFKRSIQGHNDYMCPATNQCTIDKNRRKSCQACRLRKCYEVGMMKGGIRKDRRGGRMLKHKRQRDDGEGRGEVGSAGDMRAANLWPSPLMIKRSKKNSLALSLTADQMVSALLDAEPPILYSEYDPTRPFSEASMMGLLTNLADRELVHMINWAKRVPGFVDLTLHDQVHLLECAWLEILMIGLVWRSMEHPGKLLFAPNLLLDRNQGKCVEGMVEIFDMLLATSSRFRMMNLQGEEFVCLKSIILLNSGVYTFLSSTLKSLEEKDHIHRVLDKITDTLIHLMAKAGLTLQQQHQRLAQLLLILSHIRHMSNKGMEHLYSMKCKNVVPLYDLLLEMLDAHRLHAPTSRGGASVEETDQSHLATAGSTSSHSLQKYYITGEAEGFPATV

CC(C)=CCC[C@](C)(O)[C@@H]1CC=C(C)CC1
inactive: [1] | [2] | [3] | [4] | [5] | [6] | [7] | [8] | Aromatase (Homo sapiens)

CCOC(=O)COc1ccc2c(c1)CC(NCC(O)c1cccc(Cl)c1)CC2 (stereo unspecified)
active: [9] 54.9 µM | [2] 54.9 µM | [3] 54.9 µM | [5] 27.5 µM
inactive: [4] | [10] | [11] | [12] | [8]

NC(=O)Cc1cccc(C(=O)c2ccccc2)c1N
inactive: [1] | [2] | [3] | [4] | [6] | [7] | [13] | [8] | Aromatase (Homo sapiens)

C1CCOC1
inactive: [1] | [14] | [4] | [13] | [8] | Aromatase (Homo sapiens)

Oc1ccccc1C=NCc1ccccc1
inactive: [1] | [2] | [4] | [5] | [7] | [13] | [8] | Aromatase (Homo sapiens)

COC(=O)N[C@H](C(=O)N[C@@H](Cc1ccccc1)[C@@H](O)CN(Cc1ccc(-c2ccccn2)cc1)NC(=O)[C@@H](NC(=O)OC)C(C)(C)C)C(C)(C)C
inactive: [1] | [14] | [4] | [5] | [7] | [10] | [11] | [8] | Aromatase (Homo sapiens)

CC(C)c1ccccc1
not listed: [4] | [5] | Aromatase (Homo sapiens) | [9] | [14]
inactive: all other assays above

CCC(=O)O[C@]1(C(=O)SCF)[C@H](C)C[C@H]2[C@@H]3C[C@H](F)C4=CC(=O)C=C[C@]4(C)[C@@]3(F)[C@@H](O)C[C@@]21C
inactive: [1] | [2] | [4] | [5] | [7] | [13] | [11] | [12] | [8] | Aromatase (Homo sapiens)

CN1C(=O)CC(c2ccccc2)C1=O (stereo unspecified)
inactive: [1] | [2] | [3] | [4] | [6] | [7] | [13] | [8] | Aromatase (Homo sapiens)

O=C(Cl)c1cccc([N+](=O)[O-])c1
inactive: [1] | [4] | [7] | [10] | [13] | [11] | [12] | [19] | [8] | Aromatase (Homo sapiens)

CC(C)(C)c1ccc(OC(=O)c2ccccc2O)cc1
inactive: [1] | [3] | [14] | [4] | [7] | [10] | [13] | [11] | [8] | Aromatase (Homo sapiens)
active: [12] 27.3 µM

CC(C)Nc1nc(N)nc(Cl)n1
inactive: [1] | [2] | [3] | [4] | [7] | [13] | [8] | Aromatase (Homo sapiens)

CN1[C@@H]2CC[C@H]1CC(OC(=O)c1c[nH]c3ccccc13)C2 (stereo partly specified)
active: [5] 23.7 µM | [6] 26.6 µM
inactive: [1] | [2] | [3] | [14] | [7] | [13] | [8] | Aromatase (Homo sapiens)

CN(CCCN1c2ccccc2CCc2ccccc21)CC(=O)c1ccc(Cl)cc1
inactive: [10] | [13] | [11] | [12] | [19] | [8] | Aromatase (Homo sapiens)
active: [9] 9.44 µM | [2] 13.3 µM | [3] 13.3 µM | [6] 26.6 µM

OCc1c2ccccc2cc2ccccc12
inactive: [1] | [14] | [4] | [5] | [13] | [11] | [8] | Aromatase (Homo sapiens)
active: [12] 54.6 µM

Nc1ccc2ccccc2c1S(=O)(=O)O
inactive: [9] | [2] | [3] | [14] | [4] | [5] | [6] | [7] | [13] | [8]

O=c1[nH]cnc2c1ncn2[C@@H]1O[C@H](CO)[C@@H](O)[C@H]1O
inactive: [2] | [3] | [4] | [6] | [7] | [13] | [8] | Aromatase (Homo sapiens)
